Results from PubChem BioAssay AID1159580 (chemical genetic matrix, 2015).
The whole screen tested about 5,500 compounds, of which about 2,000 (36%) were called active. Roughly 18% stayed inconclusive and do not appear here. Cut-off read from the data, not from the text of the source: active = normalized growth mostly below about 0.91 (no sharp cut-off); inconclusive = no clear call, values can overlap the other calls; inactive = mostly above about 0.92. The list shows a part of the results.

Experiment: chemical genetic growth profiling, strain panel (AID 1159580);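 note: tested at 20 µM; growth read once vehicle control cultures reached saturation at 30 °C; 1 = growth at the plate median or of vehicle wells; lower values mean less growth of the strain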
Details: growth OD

Measured: normalized growth

CC(=O)Oc1ccc(Cl)c2cccnc12
active: S. cerevisiae deletion strains, locus YJL187C, strain SWE1, hits give low values 0.0588 | S. cerevisiae deletion strains, locus YJR043C, strain POL32, hits give low values 0.0605 | S. cerevisiae deletion strains, locus YJR075W, strain HOC1, hits give low values 0.0612 | S. cerevisiae deletion strains, locus YKL009W, strain mrt4, hits give low values 0.0837 | S. cerevisiae deletion strains, locus YKL068W, hits give low values 0.061 | S. cerevisiae deletion strains, locus YKL085W, strain MDH1 (second series), hits give low values 0.0554 | S. cerevisiae deletion strains, locus YKL085W, strain MDH1, hits give low values 0.0554 | S. cerevisiae deletion strains, locus YKL160W, strain elf1, hits give low values 0.058 | S. cerevisiae deletion strains, locus YKL190W, strain CNB1, hits give low values 0.0452 | S. cerevisiae deletion strains, locus YKR001C, strain vps1, hits give low values 0.0643 | S. cerevisiae deletion strains, locus YKR026C, strain gcn3, hits give low values 0.0619 | S. cerevisiae deletion strains, locus YKR091W, strain srl3, hits give low values 0.0618 | S. cerevisiae deletion strains, locus YLL001W, strain dnm1, hits give low values 0.0631 | S. cerevisiae deletion strains, locus YLL026W, hits give low values 0.0596 | S. cerevisiae deletion strains, locus YLL041C, strain sdh2, hits give low values 0.0561 | S. cerevisiae deletion strains, locus YLR027C, strain aat2, hits give low values 0.0554 | S. cerevisiae deletion strains, locus YLR039C, strain RIC1, hits give low values 0.0795 | S. cerevisiae deletion strains, locus YLR058C, strain SHM2, hits give low values 0.0497 | S. cerevisiae deletion strains, locus YLR102C, strain apc9, hits give low values 0.0628 | S. cerevisiae deletion strains, locus YLR221C, strain rsa3, hits give low values 0.061 | S. cerevisiae deletion strains, locus YLR258W, strain gsy2, hits give low values 0.0582 | S. cerevisiae deletion strains, locus YLR262C, strain YPT6 (second series), hits give low values 0.0745 | S. cerevisiae deletion strains, locus YLR262C, strain YPT6, hits give low values 0.0956 | S. cerevisiae deletion strains, locus YLR268W, strain sec22, hits give low values 0.0707 | S. cerevisiae deletion strains, locus YLR320W, strain mms22, hits give low values 0.074 | S. cerevisiae deletion strains, locus YLR330W, strain CHS5, hits give low values 0.0507 | S. cerevisiae deletion strains, locus YLR342W, strain FKS1 (second series), hits give low values 0.0702 | S. cerevisiae deletion strains, locus YLR342W, strain FKS1, hits give low values 0.0632 | S. cerevisiae deletion strains, locus YLR357W, strain rsc2, hits give low values 0.13 | S. cerevisiae deletion strains, locus YLR370C, strain arc18, hits give low values 0.0627 | S. cerevisiae deletion strains, locus YLR371W, strain rom2, hits give low values 0.0668 | S. cerevisiae deletion strains, locus YLR384C, strain iki3, hits give low values 0.0595 | S. cerevisiae deletion strains, locus YLR418C, strain cdc73, hits give low values 0.101 | S. cerevisiae deletion strains, locus YML016C, strain PPZ1, hits give low values 0.0485 | S. cerevisiae deletion strains, locus YML032C, strain rad52, hits give low values 0.0749 | S. cerevisiae deletion strains, locus YML120C, strain ndi1, hits give low values 0.0578 | S. cerevisiae deletion strains, locus YML124C, strain tub3, hits give low values 0.0617 | S. cerevisiae deletion strains, locus YMR058W, strain fet3, hits give low values 0.0625 | S. cerevisiae deletion strains, locus YMR078C, strain ctf18, hits give low values 0.0737 | S. cerevisiae deletion strains, locus YMR125W, strain sto1, hits give low values 0.081 | S. cerevisiae deletion strains, locus YMR129W, hits give low values 0.0589 | S. cerevisiae deletion strains, locus YMR205C, strain PFK2, hits give low values 0.0841 | S. cerevisiae deletion strains, locus YMR223W, strain ubp8, hits give low values 0.069 | S. cerevisiae deletion strains, locus YMR231W, strain pep5, hits give low values 0.0641 | S. cerevisiae deletion strains, locus YMR307W, strain GAS1, hits give low values 0.122 | S. cerevisiae deletion strains, locus YNL067W, strain RPL9B, hits give low values 0.0485 | S. cerevisiae deletion strains, locus YNL071W, strain lat1, hits give low values 0.0618 | S. cerevisiae deletion strains, locus YNL153C, strain GIM3, hits give low values 0.048 | S. cerevisiae deletion strains, locus YNL209W, strain ssb2, hits give low values 0.0585 | S. cerevisiae deletion strains, locus YNL233W, strain BNI4, hits give low values 0.0581 | S. cerevisiae deletion strains, locus YNL248C, strain rpa49, hits give low values 0.0904 | S. cerevisiae deletion strains, locus YNL250W, strain rad50, hits give low values 0.127 | S. cerevisiae deletion strains, locus YNL271C, strain bni1, hits give low values 0.0631 | S. cerevisiae deletion strains, locus YNL298W, strain CLA4, hits give low values 0.0622 | S. cerevisiae deletion strains, locus YNL307C, strain MCK1, hits give low values 0.0688 | S. cerevisiae deletion strains, locus YNL322C, strain KRE1 (second series), hits give low values 0.0653 | S. cerevisiae deletion strains, locus YNR049C, strain mso1, hits give low values 0.06 | S. cerevisiae deletion strains, locus YNR052C, strain pop2, hits give low values 0.0622 | S. cerevisiae deletion strains, locus YOL147C, strain pex11, hits give low values 0.0595 | S. cerevisiae deletion strains, locus YOR001W, strain rrp6, hits give low values 0.0713 | S. cerevisiae deletion strains, locus YOR061W, strain CKA2, hits give low values 0.0492 | S. cerevisiae deletion strains, locus YOR069W, strain VPS5, hits give low values 0.0514 | S. cerevisiae deletion strains, locus YOR070C, strain gyp1, hits give low values 0.0596 | S. cerevisiae deletion strains, locus YOR080W, strain dia2, hits give low values 0.064 | S. cerevisiae deletion strains, locus YOR083W, strain WHI5, hits give low values 0.0594 | S. cerevisiae deletion strains, locus YOR106W, strain vam3, hits give low values 0.0646 | S. cerevisiae deletion strains, locus YOR136W, strain idh2, hits give low values 0.0755 | S. cerevisiae deletion strains, locus YOR144C, strain elg1, hits give low values 0.0602 | S. cerevisiae deletion strains, locus YOR184W, strain ser1, hits give low values 0.0785 | S. cerevisiae deletion strains, locus YOR265W, strain rbl2, hits give low values 0.0601 | S. cerevisiae deletion strains, locus YOR270C, strain vph1, hits give low values 0.104 | S. cerevisiae deletion strains, locus YOR290C, strain snf2, hits give low values 0.0601 | S. cerevisiae deletion strains, locus YOR316C, strain cot1, hits give low values 0.0595 | S. cerevisiae deletion strains, locus YPL051W, strain arl3, hits give low values 0.0618 | S. cerevisiae deletion strains, locus YPL055C, strain LGE1, hits give low values 0.0661 | S. cerevisiae deletion strains, locus YPL078C, strain atp4, hits give low values 0.0648 | S. cerevisiae deletion strains, locus YPL106C, strain sse1, hits give low values 0.0984 | S. cerevisiae deletion strains, locus YPL240C, strain hsp82, hits give low values 0.0604 | S. cerevisiae deletion strains, locus YPL241C, strain CIN2, hits give low values 0.0494 | S. cerevisiae deletion strains, locus YPR119W, strain clb2, hits give low values 0.0672 | S. cerevisiae deletion strains, locus YPR141C, strain kar3, hits give low values 0.0666 | S. cerevisiae deletion strains, locus YPR163C, strain tif3, hits give low values 0.0706 | S. cerevisiae deletion strains, locus YPR167C, strain met16, hits give low values 0.0624 | S. cerevisiae deletion strains, strain wtn01, hits give low values 0.0713 | S. cerevisiae strains, strain wild type, hits give low values 0.0465
inactive: S. cerevisiae deletion strains, locus YOL012C, strain htz1 0.23
